Experiment [1] can be described thus: qHTS assay for measurement of the activity of small molecule inhibitors on Zika virus induced Caspase-3 activity in human iPSC derived neural progenitor cells (hNPCs) (AID 1224857). Also: nearly all actives have a fitted effect of over 65% in size. Also: potency is read from the fitted curve at half-maximal effect. The gist of the method: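 In medium with heparin 2 ug/ml and cyclopamine 2 uM, hNPCs (350 cells/well) received compound for one hour and then Zika virus at 2 FFU/cell; caspase activity was measured by Caspase-Glo 3/7 luminescence 6 h post-infection.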
Background: Quantitative high-throughput screening tests each substance at several concentrations.

Experiment [2] can be described thus: P-glycoprotein substrates identified in KB-8-5-11 adenocarcinoma cell line, qHTS therapeutic library screen (AID 1346987). Also: nearly all actives have a fitted effect of over 65% in size. Also: potency is read from the fitted curve at half-maximal effect. The gist of the method:
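KB-8-5-11, a colchicine-selected P-gp-overexpressing KB-3-1 subline, was grown without colchicine for the assay. Cells were seeded at 500 cells/well, dosed in concentration-response and incubated 72 h at 37 degree C, 5% CO2. Viability was read by CellTiter-Glo luminescence.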

The nature of experiment [3]: NS1 protein of Zika virus - qHTS assay to identify small molecule inhibitors in human HEK 293 cells (AID 1347053). Also: nearly all actives have a fitted effect of over 55% in size. Also: potency is read from the fitted curve at half-maximal effect. A digest of the protocol:
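HEK 293 cells, seeded 20 h at 37 C, were pretreated with compound 1 h, then infected with ZIKV MR766 (MOI = 0.5) for 24 h. NS1 was read by TR-FRET with two anti-NS1 antibodies, normalized to uninfected and infected wells.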

Experiment [4] is described as follows: qHTS assay for measurement of the activity of small molecule inhibitors on Zika virus induced Caspase-3 activity in human astrocytoma cells (AID 1224859). A digest of the protocol:
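A cell-based luminescent caspase-3/7 assay used SNB-19 cells infected with ZIKV (2 FFU/cell) for 6 h following 1 h compound pretreatment.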

Experiment [5] in a line: qHTS assay to identify small molecule inhibitors of chordoma cells - UCH-1 (AID 1259355). Also: nearly all actives have a fitted effect of over 55% in size. Also: potency is read from the fitted curve at half-maximal effect; series mostly up to about 46 µM. A digest of the protocol:
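Cells (800/well) were seeded and left overnight at 37 C, 5% CO2, then treated with drugs at 15 concentrations plus a combination mix of auranofin, camptothecin, doxorubicin, rubitecan and topotecan. Viability after 48hr was read by CellTiter-Glo luminescence.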

The nature of experiment [6]: Natriuretic polypeptide receptor (hNpr1) antagonism - Pilot counterscreen GloSensor control cell line (AID 1347045; calls by dose curve; also: series mostly up to about 38 µM). A digest of the protocol: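 HEK293 cGMP GloSensor cells preloaded 2 h with 2% GloSensor reagent, then compound 30 min before baseline luminescence read. Stimulated with 50 uM sodium nitroprusside, 20 min at room temperature, then read again; counterscreen for Npr1 antagonism.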
In general terms: The purpose of a counterscreen is to sort out artefacts and off-target activity.

Experiment [7] concerns the target Atrial natriuretic peptide receptor 1 (Homo sapiens) (UniProt P16066). Nature of the experiment: Natriuretic polypeptide receptor (hNpr1) antagonism - Pilot screen (AID 1347049; calls by dose curve;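 also: agonist-evoked cGMP luminescence read 20 min after hNppA addition; series mostly up to about 58 µM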). The gist of the method: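 HEK293 cells expressing hNpr1 and GloSensor cGMP luciferase, 1500/well, loaded with 2% GloSensor reagent 2 h, compound 30 min at room temperature; luminescence read before and 20 min after 0.1 nM hNppA stimulation.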

Experiment [8] has as its target Atrial natriuretic peptide receptor 2 (Homo sapiens) (UniProt P20594). Put plainly: Natriuretic polypeptide receptor (hNpr2) antagonism - Pilot subtype selectivity assay (AID 1347050; calls by dose curve). The gist of the method:
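HEK293 cells expressing hNpr2 and a GloSensor cGMP luciferase sensor, 1500/well, preloaded 2 h with 2% GloSensor reagent, compound 30 min, then 1 nM hNppC for 20 min. Antagonism from luminescence after versus baseline pre-read; LOPAC in 1:5 titrations.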

A short description of experiment [9]: Identifying Small Molecule Inhibitors of Pancreatic Cancer Stem Cells (A2780, Spheroid) (AID 1259357).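 Also: potency is read from the fitted curve at half-maximal effect; compound exposure lasted 48 h before the ATP luminescence read.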 The following applies: Potency: A2780 spheroid viability. The gist of the method:
(§1)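 Cytotoxicity read by CellTiter-Glo luminescence after 48 h compound exposure at 37C; percent activity scaled between DMSO-treated cells and cell-free wells. Spheroid formats used cells pre-formed 14 days in stem cell media on hydrogel.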

A short description of experiment [10]: Identifying Small Molecule Inhibitors of Pancreatic Cancer Stem Cells (Panc1, Spheroid) (AID 1259359).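 Also: potency is read from the fitted curve at half-maximal effect; compound exposure lasted 48 h before reading.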 The following applies: Panc1 spheroid cancer stem cell viability. A digest of the protocol:
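Luminescent ATP readout (CellTiter-Glo) quantifies surviving cells after a 48 h drug incubation. Normalization uses DMSO wells as no inhibition and media-only wells as full inhibition; bortezomib served as positive control.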

Experiment [11] can be described thus: Identifying Small Molecule Inhibitors of Pancreatic Cancer Stem Cells (SN12C, Spheroid) (AID 1259360). Also: potency is read from the fitted curve at half-maximal effect. To be noted: Potency: SN12C spheroid viability. The gist of the method:
as §1

Experiment [12] is described as follows: Identifying Small Molecule Inhibitors of Pancreatic Cancer Stem Cells (A278, Adherent) (AID 1259361). Also: nearly all actives have a fitted effect of over 35% in size. A digest of the protocol: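 Monolayer and spheroid cultures are compared. Spheroids form over 14 days in stem cell medium on hydrogel-coated low-attachment plates, then are exposed to compound for 48 h before CellTiter-Glo luminescence.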

Inconclusive results are not listed. Calls of active or inactive are those of the source. Unless noted, calls follow the shape of the dose curve; as a rule, active = well fitted curve in the direction sought with a large enough effect; inconclusive = small, poorly fitted or top-dose-only effect, or another doubt; inactive = no such curve, though single readings can be large; an effect the other way counts as inactive or inconclusive.

Chain of Atrial natriuretic peptide receptor 1 (Homo sapiens) (P16066 whole entry, looked up): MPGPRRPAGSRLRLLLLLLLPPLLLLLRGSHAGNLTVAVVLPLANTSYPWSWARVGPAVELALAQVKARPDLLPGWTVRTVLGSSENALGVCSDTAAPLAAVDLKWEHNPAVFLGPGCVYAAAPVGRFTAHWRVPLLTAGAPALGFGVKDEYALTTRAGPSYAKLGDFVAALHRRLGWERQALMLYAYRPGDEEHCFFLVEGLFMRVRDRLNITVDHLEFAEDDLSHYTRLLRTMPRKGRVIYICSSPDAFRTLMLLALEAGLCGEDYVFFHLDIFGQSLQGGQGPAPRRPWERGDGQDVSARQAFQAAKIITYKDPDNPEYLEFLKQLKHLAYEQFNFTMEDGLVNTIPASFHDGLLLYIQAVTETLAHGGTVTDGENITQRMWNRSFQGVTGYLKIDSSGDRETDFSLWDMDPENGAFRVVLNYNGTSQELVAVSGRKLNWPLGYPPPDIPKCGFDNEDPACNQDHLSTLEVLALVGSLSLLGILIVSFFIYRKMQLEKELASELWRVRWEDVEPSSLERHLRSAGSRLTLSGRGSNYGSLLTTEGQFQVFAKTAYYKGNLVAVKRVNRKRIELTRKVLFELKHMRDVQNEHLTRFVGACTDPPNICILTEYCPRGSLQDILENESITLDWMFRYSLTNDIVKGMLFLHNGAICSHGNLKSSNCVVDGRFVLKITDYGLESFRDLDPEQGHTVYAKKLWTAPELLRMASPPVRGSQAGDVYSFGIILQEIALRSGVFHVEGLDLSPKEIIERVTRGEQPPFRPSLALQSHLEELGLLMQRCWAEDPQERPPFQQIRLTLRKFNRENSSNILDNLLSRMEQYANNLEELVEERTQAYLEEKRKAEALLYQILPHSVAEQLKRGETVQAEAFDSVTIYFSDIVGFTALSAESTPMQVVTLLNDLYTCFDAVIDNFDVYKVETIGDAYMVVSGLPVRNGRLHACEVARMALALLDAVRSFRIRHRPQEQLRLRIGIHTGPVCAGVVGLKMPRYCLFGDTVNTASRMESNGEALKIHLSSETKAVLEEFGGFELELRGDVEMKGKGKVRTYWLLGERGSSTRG
Chain of Atrial natriuretic peptide receptor 2 (Homo sapiens) (P20594 whole entry, looked up): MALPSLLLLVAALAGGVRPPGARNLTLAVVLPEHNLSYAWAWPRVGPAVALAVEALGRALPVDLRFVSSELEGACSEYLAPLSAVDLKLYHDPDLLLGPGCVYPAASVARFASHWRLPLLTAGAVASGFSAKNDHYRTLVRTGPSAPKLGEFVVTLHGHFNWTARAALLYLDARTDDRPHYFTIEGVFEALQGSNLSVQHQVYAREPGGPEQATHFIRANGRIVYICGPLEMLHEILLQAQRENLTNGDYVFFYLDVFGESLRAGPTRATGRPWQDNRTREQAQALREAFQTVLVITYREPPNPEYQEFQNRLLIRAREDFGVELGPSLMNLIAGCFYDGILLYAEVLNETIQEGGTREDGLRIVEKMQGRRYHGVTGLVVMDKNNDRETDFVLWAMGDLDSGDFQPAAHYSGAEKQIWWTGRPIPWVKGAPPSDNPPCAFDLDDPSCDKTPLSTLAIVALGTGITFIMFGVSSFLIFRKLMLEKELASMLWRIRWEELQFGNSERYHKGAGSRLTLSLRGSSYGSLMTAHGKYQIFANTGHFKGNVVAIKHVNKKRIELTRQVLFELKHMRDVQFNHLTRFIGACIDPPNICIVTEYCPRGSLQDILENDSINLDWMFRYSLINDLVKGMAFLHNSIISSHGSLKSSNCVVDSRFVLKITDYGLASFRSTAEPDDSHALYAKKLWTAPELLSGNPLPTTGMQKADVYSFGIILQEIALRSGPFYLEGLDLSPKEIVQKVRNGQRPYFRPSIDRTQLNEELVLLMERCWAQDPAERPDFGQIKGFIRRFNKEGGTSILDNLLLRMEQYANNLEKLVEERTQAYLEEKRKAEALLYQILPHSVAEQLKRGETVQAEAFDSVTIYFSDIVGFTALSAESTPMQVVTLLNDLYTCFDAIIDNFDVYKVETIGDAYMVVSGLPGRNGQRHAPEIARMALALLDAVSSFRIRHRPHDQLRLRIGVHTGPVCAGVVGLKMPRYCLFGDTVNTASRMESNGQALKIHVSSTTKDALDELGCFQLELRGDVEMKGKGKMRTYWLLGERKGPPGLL

`Nc1ccc(N=Nc2ccccc2)cc1`: in experiment [1], the Potency was 28200 nM (active). The Potency result in experiment [2] and in experiment [3] was “inactive” in each case.
For `Nc1ccc(Cl)cc1N`, the Potency result in experiment [1], in experiment [4] and in experiment [3] was “inactive” throughout.
With `CCCCC(CC)COC(=O)c1ccccc1C(=O)OCC(CC)CCCC` (centres undefined), the Potency entry in experiment [1], in [2] and in [3] was “inactive” each time.
Regarding `O=[N+]([O-])c1cc([N+](=O)[O-])c2ccccc2c1`, the Potency result in experiment [1], in [4] and in experiment [3] was “inactive” each time.
`CCOP(=O)(NC(C)C)Oc1ccc(SC)c(C)c1` (centres undefined): the Potency result in [1], in experiment [4] and in [3] was “inactive” each time.
Regarding `S=C(SSC(=S)N1CCCCC1)N1CCCCC1`, the Potency entry in [4] is “inactive”.
With `Oc1ccc2c3c1O[C@H]1[C@@H](O)C=C[C@H]4[C@@H](C2)NCC[C@@]341`, the Potency entry in [1], in [4] and in experiment [3] was “inactive” each time.
Consider `COc1nn(CSP(=S)(OC)OC)c(=O)s1`, for which the Potency result in experiment [4], in experiment [2] and in experiment [3] was “inactive” in each case.
For the compound `ClC1=C(Cl)[C@]2(Cl)[C@@H]3[C@@H]4C[C@@H]([C@H]5O[C@@H]45)[C@@H]3[C@@]1(Cl)C2(Cl)Cl`, the Potency result in experiment [1], in experiment [4] and in experiment [3] was “inactive” throughout.
On to `O=C(O)CCCOc1ccc(Cl)cc1Cl`, for which the Potency entry in experiment [4], in experiment [2] and in experiment [3] was “inactive” each time.
`O=C(O)c1cc(Oc2ccc(C(F)(F)F)cc2Cl)ccc1[N+](=O)[O-]`: the Potency result in [1], in experiment [4] and in experiment [3] was “inactive” each time.
`O=[N+]([O-])c1c2ccccc2cc2ccccc12`: the Potency result in [4] and in experiment [3] was “inactive” each time.
As to `O=C(Nc1ccccc1-c1ccc(Cl)cc1)c1cccnc1Cl`, the Potency result in [1] and in experiment [3] was “inactive” each time.
Turning to `O=C(O)COc1nc(Cl)c(Cl)cc1Cl`, the Potency result in experiment [1], in [4] and in [3] was “inactive” each time.
As to `c1cc2ccc3cccc4ccc(c1)c2c34`, the Potency result in experiment [1], in experiment [4] and in experiment [3] was “inactive” in each case.
As for `CO/C=C(/C(=O)OC)c1ccccc1Oc1cc(Oc2ccccc2C#N)ncn1`, the Potency entry in [1] and in [4] was “inactive” each time. Further, the Potency in experiment [3] is 14100 nM (active).
Consider `C[N+](C)(C)CC(=O)O`, for which the Potency result in [1], in experiment [5] and in experiment [3] was “inactive” throughout.
On to `C[C@@H](N)Cc1cnc[nH]1`, for which the Potency entry in experiment [1], in [4], in experiment [6], in experiment [7], in [8] and in experiment [3] was “inactive” each time.
`Nc1ccc([N+](=O)[O-])cc1`: the Potency entry in experiment [1], in [4] and in experiment [3] was “inactive” each time.
With `CC(O)CN1CCN(CC(=O)[O-])CCN(CC(=O)[O-])CCN(CC(=O)[O-])CC1.[Gd+3]` (centres undefined), the Potency entry in [1], in experiment [2] and in experiment [3] was “inactive” in each case.
Regarding `O=C(O)[C@@H]1CCN1`, the Potency entry in [1], in experiment [4], in experiment [6], in experiment [7], in experiment [8] and in [3] was “inactive” in each case.
Consider `CC1CC(C)C(=O)C(C(O)CC2CC(=O)NC(=O)C2)C1` (centres undefined), for which the Potency was 3820 nM (active) in [9], 2410 nM (active) in [10] and 1710 nM (active) in experiment [11].
As for `Fc1cc(Br)ccc1CBr`, the Potency result in [1], in experiment [4] and in experiment [3] was “inactive” throughout.
Consider `CC(C)Oc1cccc(NC(=O)c2ccccc2C(F)(F)F)c1`, for which the Potency entry in [1], in experiment [4] and in experiment [3] was “inactive” throughout.
On to `C=CCC1=C(C)C(OC(=O)C2C(C=C(C)C)C2(C)C)CC1=O` (centres undefined), for which the Potency entry in experiment [1], in experiment [4] and in [3] was “inactive” each time.
`COc1ccc(C(c2ccc(OC)cc2)C(Cl)(Cl)Cl)cc1`: the Potency entry in [1], in experiment [4] and in experiment [3] was “inactive” throughout.
In the case of `CCCCOC(=O)c1ccccc1C(=O)OCc1ccccc1`, the Potency entry in experiment [1], in experiment [4] and in experiment [3] was “inactive” in each case.
Regarding `CC(C)[C@]12O[C@H]1[C@@H]1O[C@]13[C@]1(O[C@H]1C[C@H]1C4=C(CC[C@@]13C)C(=O)OC4)[C@@H]2O`, the values for the Potency in experiment [10], in experiment [11] and in [2] were 23.5 nM (active), 11.8 nM (active) and 20.6 nM (active), respectively. Also, the IC50 (viability decrease) in experiment [12] is 6.6 nM (active).
Consider `CCCCCCCCCC(CC)c1ccc(S(=O)(=O)O)cc1` (centres undefined), for which the Potency result in experiment [4], in [5], in [2] and in experiment [3] was “inactive” each time.
As for `O=C(O)CC[N+](=O)[O-]`, the Potency entry in experiment [1], in experiment [4], in [6], in [7], in experiment [8] and in [3] was “inactive” in each case.
With `CCC(=O)O[C@@H]1C=C2CCC3C(CCC4(C)C3CC[C@@H]4OC(=O)CC)C2CC1` (some centres undefined), the Potency entry in experiment [1], in experiment [4] and in experiment [3] was “inactive” throughout.
In the case of `CC1=C(C(=O)O)N2C(=O)[C@@H](N)[C@H]2SC1`, the Potency result in experiment [1], in [4] and in [3] was “inactive” each time.
As for `CC(C)(C)NC[C@H](O)c1ccc(O)cc1Cl`, the Potency result in [1], in experiment [4] and in [3] was “inactive” each time.
Take `CC(=O)[O][Hg][c]1ccccc1`: in experiment [1], the Potency entry is “inactive”. Also, in experiment [5], the Potency was 7080 nM (active).
Consider `CS(=N)(=O)CC[C@H](N)C(=O)O` (some centres undefined), for which the Potency result in experiment [1], in experiment [4], in experiment [6], in experiment [7], in [8] and in [3] was “inactive” throughout.

These data come from PubChem BioAssay (NCATS).
